The record followed here is the supplement of paper PMC8975748.

The structures appear in SMILES notation. Structures can show the parent of a compound that is named as a salt.

For the assay, the system named is Saccharomyces cerevisiae BY4741 SeMeCo community. Nature of the assay: z-score of subpopulation abundance vs DMSO median, subpopulation auxotrophic for M; higher = larger share of this subpopulation than in DMSO controls. The conditions noted are these: 10 µM; 24 h; SM minimal medium; subpopulation (auxotrophy): M. The protocol: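 Fluorescent four-plasmid SeMeCo (self-establishing metabolically cooperating S. cerevisiae BY4741 community; plasmids pH-mRuby2, pL-mWasabi, pU-eCFP, pM-TagRFP657) was grown 24 h in minimal SM medium with each Selleck FDA-approved drug at 10 µM in 384-well plates. Cells were fixed and imaged by high-content confocal microscopy. For each auxotrophic subpopulation (and the prototroph), a z-score gives the deviation from the DMSO vehicle-control population median.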
Take `CC[C@@H](C(N)=O)N1CCCC1=O` [Levetiracetam]: the “z-score of subpopulation abundance” value came to 0.08.
Next, `CN(C)[C@@H]1C(=O)C(C(N)=O)=C(O)[C@@]2(O)C(=O)C3=C(O)c4c(O)cccc4[C@@](C)(O)[C@H]3C[C@@H]12` [Tetracycline HCl]: -0.05; `Cn1cc(C2=C(c3cn(C4CCN(Cc5ccccn5)CC4)c4ccccc34)C(=O)NC2=O)c2ccccc21`: -1.26; `CCOC(=O)Nc1ccc(NCc2ccc(F)cc2)cc1N` [Retigabine]: 0.51.
Next, `O=c1[nH]c2ccccc2n1CCCN1CCC(n2c(=O)[nH]c3cc(Cl)ccc32)CC1` [Domperidone]: 0.22.
For the compound `C[C@@H]1CC[C@H]2[C@@H](C)C(=O)O[C@@H]3O[C@@]4(C)CC[C@@H]1[C@]32OO4` [Artemisinin], the “z-score of subpopulation abundance” value is -4.51.
With `CN1[C@@H]2C[C@@H](OC(=O)[C@H](CO)c3ccccc3)C[C@H]1[C@@H]1O[C@@H]12` [Scopolamine HBr] the figure was -0.04; with `C=CN1CCCC1=O.II` [Povidone iodine], -0.79; with `COc1ccc(C(CN(C)C)C2(O)CCCCC2)cc1` (stereo not given) [Venlafaxine HCl], 0.68.
`N#Cc1nn(-c2c(Cl)cc(C(F)(F)F)cc2Cl)c(N)c1[S+]([O-])C(F)(F)F` (stereo not given) [Fipronil]: the “z-score of subpopulation abundance” value was -1.13.
Next, `C[C@H]1O[C@H](O[C@H]2[C@H](O)[C@@H](O)[C@@H](O)[C@H](O)[C@@H]2O)[C@@H](N)C[C@@H]1NC(=N)C(=O)O` [Kasugamycin hydrochloride]: -0.97; `Oc1cc(Cl)ccc1Oc1ccc(Cl)cc1Cl` [Triclosan]: -4.35.
Next, `COc1ccc2[nH]cc(CCN)c2c1` [5-Methoxytryptamine]: 0.64; `CCN(CC)CCOC(=O)C(O)(c1ccccc1)c1ccccc1` [Benactyzine hydrochloride]: -1.19; `CN1[C@@H]2CC[C@H]1C[C@@H](OC(=O)[C@H](CO)c1ccccc1)C2` [Hyoscyamine]: -0.65.
Turning to `CC(=O)OCC1=C(C(=O)O)N2C(=O)C(N)C2SC1` (stereo not given) [7-Aminocephalosporanic acid], the “z-score of subpopulation abundance” value is -0.97.
With `NCCc1c[nH]c2ccc(O)cc12` [Serotonin HCl] the figure was 0.15; with `CN(C)C(=O)Oc1ccc[n+](C)c1` [Pyridostigmine Bromide], 0.47; with `C[N+]12CCC(CC1)C(OC(=O)C(O)(c1ccccc1)c1ccccc1)C2` (stereo not given) [Clidinium Bromide], -0.85.
With `CCCCCCCCCCCCCCCC[n+]1ccccc1` [Cetylpyridinium Chloride] the figure was -6.34; with `Nc1nc(N)nc(NC2CC2)n1` [Cyromazine], 0.95.
With `NCC(O)c1ccc(O)cc1` (racemic) [(+,-)-Octopamine HCl] the figure was 0.19; with `CN[C@@H]1[C@@H](O)[C@@H](O[C@@H]2[C@@H](O)[C@H](O[C@H]3O[C@H](CN)CC[C@H]3N)[C@@H](N)C[C@H]2N)OC[C@]1(C)O.CN[C@@H]1[C@@H](O)[C@@H](O[C@@H]2[C@@H](O)[C@H](O[C@H]3O[C@H]([C@@H](C)N)CC[C@H]3N)[C@@H](N)C[C@H]2N)OC[C@]1(C)O.CN[C@@H]1[C@@H](O)[C@@H](O[C@@H]2[C@@H](O)[C@H](O[C@H]3O[C@H]([C@@H](C)NC)CC[C@H]3N)[C@@H](N)C[C@H]2N)OC[C@]1(C)O` [Gentamicin Sulfate], -0.59; with `CCN(C)C(=O)Oc1cccc([C@H](C)N(C)C)c1` [Rivastigmine], 1.32.
`COc1ccc(C=O)cc1` [p-Anisaldehyde]: the “z-score of subpopulation abundance” value is -1.36.
With `O=C(O[C@H]1C[N+]2(CCCOc3ccccc3)CCC1CC2)C(O)(c1cccs1)c1cccs1` [Aclidinium Bromide] the figure was 0.23; with `CN[C@@H]1[C@@H](O)[C@@H](O[C@@H]2[C@@H](O)[C@H](O[C@H]3O[C@H]([C@@H](C)O)[C@@H](O)[C@H](O)[C@H]3N)[C@@H](N)C[C@H]2N)OC[C@]1(C)O` [Geneticin (G418 Sulfate)], -0.27; with `N[C@@H]1C[C@H]1c1ccccc1` [Tranylcypromine (2-PCPA) HCl], -0.13.
For the compound `CC(C)N(CCC(C(N)=O)(c1ccccc1)c1ccccn1)C(C)C` (stereo not given) [Disopyramide], the “z-score of subpopulation abundance” value was -0.53.
With `CCOC(=O)Nc1ccc(NCc2ccc(F)cc2)cc1N` [Retigabine 2HCl] the figure was 0.27; with `O=C(O[C@H]1C[C@H]2CC[C@@H](C1)[N+]21CCCC1)C(O)(c1ccccc1)c1ccccc1` [Trospium chloride], 0.12; with `CN1[C@@H]2C[C@@H](OC(=O)[C@H](CO)c3ccccc3)C[C@H]1[C@@H]1O[C@@H]12` [Scopolamine HBr trihydrate], -0.97.
Next, `Oc1cccc2cccnc12` [8-Hydroxyquinoline]: 1.04.
With `CN1c2ccccc2C(NCCCCCCC(=O)O)c2ccc(Cl)cc2S1(=O)=O` (stereo not given) [Tianeptine sodium] the figure was 0.9.
`COc1ccc2c(c1)[C@]13CCCC[C@@H]1[C@H](C2)N(C)CC3` [Dextromethorphan hydrobromide hydrate]: the “z-score of subpopulation abundance” value amounted to 0.1.
Next, `C[CH2][Hg][S]c1ccccc1C(=O)[O-].[Na+]` [Thimerosal]: -0.95; `CN1[C@@H]2CC[C@H]1C[C@@H](OC(=O)C(CO)c1ccccc1)C2` (stereo not given in full) [Atropine sulfate monohydrate]: -0.25.
Next, `O=[N+]([O-])C(Br)(CO)CO` [Bronopol]: 0.51; `C[N+]1(C)[C@@H]2C[C@@H](OC(=O)[C@H](CO)c3ccccc3)C[C@H]1[C@@H]1O[C@@H]12` [Methscopolamine]: -0.33; `C=C(C)[C@H]1Cc2c(ccc3c2O[C@@H]2COc4cc(OC)c(OC)cc4[C@@H]2C3=O)O1` [Rotenone (Barbasco)]: 0.37.
